DT40 TDP1 CPT – qHTS for Inhibitors of human tyrosyl-DNA phosphodiesterase 1 (TDP1): qHTS in cells in presence of CPT | chicken DT40 Tdp1-/-;hTDP1 cells + 20 nM CPT, ATP luminescence, 48 h | Potency, µM (top dose mostly 46.2 µM), for inactives: at the top dose activity change, negative = growth inhibition, usual class: inhibitors | 12% of 420,000 active; also: potency is read from the fitted curve at half-maximal effect; nearly all actives have a fitted effect of over 55% in size
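Chicken DT40 Tdp1-/- cells complemented with human TDP1, 400 cells/well, exposed to compounds plus 20 nM camptothecin for at least 48 h at 37 C; viability read as ATP content by CellTiter-Glo luminescence.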
Six1-Eya2 inh – qHTS Assay for Inhibitors of the Six1/Eya2 Interaction; AlphaScreen GST-Six1/His-Eya2 binding, biochemical; hits give low values; activity change, % (concentration not given with the values); Homeobox protein SIX1 (Homo sapiens) + Protein phosphatase EYA2 (Homo sapiens), …; 0.56% of 360,000 active; in the data active = activity change below about -65%; inconclusive = mostly about -30% to -63%
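Homogeneous AlphaScreen proximity assay pairing GST-Six1 with His-tagged Eya2 (added as 5X mix: 250 nM and 500 nM) in 50 mM Tris pH 8.0, 300 mM NaCl, 1 mM TCEP. Glutathione donor and nickel acceptor beads; 1 h, 37 °C, dark.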
TDP1 inh – qHTS Assay for Inhibitors of Tyrosyl-DNA Phosphodiesterase (TDP1). recombinant TDP1, AlphaScreen DNA substrate cleavage. Potency, µM (top dose mostly 130 µM), inactives show top-dose activity change, negative = inhibition, usual class: inhibitors. AID 485290, 2010. 0.28% of 350,000 active. Tyrosyl-DNA phosphodiesterase 1 (Homo sapiens), Q9NUW8; also: potency is read from the fitted curve at half-maximal effect; nearly all actives have a fitted effect of over 40% in size
Target sequence (Q9NUW8 whole entry, looked up): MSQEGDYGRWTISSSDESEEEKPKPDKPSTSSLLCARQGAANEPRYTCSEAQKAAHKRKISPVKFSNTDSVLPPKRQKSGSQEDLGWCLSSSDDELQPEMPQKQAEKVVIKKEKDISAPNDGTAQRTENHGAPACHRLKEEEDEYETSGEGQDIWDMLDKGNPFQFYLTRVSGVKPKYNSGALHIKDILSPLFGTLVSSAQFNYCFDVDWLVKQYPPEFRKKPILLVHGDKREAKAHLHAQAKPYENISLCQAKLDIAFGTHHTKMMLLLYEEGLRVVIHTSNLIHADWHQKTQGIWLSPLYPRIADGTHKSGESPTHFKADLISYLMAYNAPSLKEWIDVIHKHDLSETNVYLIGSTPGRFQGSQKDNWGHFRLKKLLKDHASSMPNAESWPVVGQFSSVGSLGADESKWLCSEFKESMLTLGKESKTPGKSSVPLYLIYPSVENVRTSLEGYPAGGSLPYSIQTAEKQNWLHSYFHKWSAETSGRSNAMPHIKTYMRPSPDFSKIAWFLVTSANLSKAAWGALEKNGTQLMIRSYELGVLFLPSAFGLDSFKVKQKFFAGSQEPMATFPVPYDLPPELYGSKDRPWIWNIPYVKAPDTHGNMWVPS
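Recombinant E. coli-expressed Tdp1 (1 nM) preincubated with compound 15 min at RT, then 5'-biotin/3'-phosphotyrosine-FITC DNA substrate (15 nM) added for 5 min. AlphaScreen beads (10 ug/ml) added, 10 min RT; tyrosine-FITC cleavage read as signal loss.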
CtBP-E1A blk – qHTS Assay for Inhibitors of the CtBP/E1A Interaction | AlphaScreen GST-E1A/His-CtBP binding, 1536-well; hits give low values | activity change, % (test concentration not listed) | 0.49% of 340,000 active | AID 651724, 2012; in the data active = activity change below about -65%; inconclusive = mostly about -30% to -63%
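Protein mix (5X: 125 nM each GST-E1A, His-CtBP) was incubated with pinned compound 2 h at 37 deg C in dark, in 50 mM Tris pH 8.0 buffer with 300 mM NaCl. Glutathione donor and nickel acceptor beads followed; AlphaScreen signal read after 1 h.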
TDP1 cell noCPT – qHTS for Inhibitors of human tyrosyl-DNA phosphodiesterase 1 (TDP1): qHTS in cells in absence of CPT. DT40 Tdp1-/- hTDP1 cells, no CPT, ATP luminescence, 48 h. Potency, µM (top dose mostly 46.2 µM), without a hit: at the highest dose activity change, negative = growth inhibition, usual class: inhibitors. 15% of 420,000 active; also: potency is read from the fitted curve at half-maximal effect; nearly all actives have a fitted effect of over 55% in size
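Growth kinetics read by CellTiter-Glo luminescence after ≥48 hr at 37 °C. Cells: DT40 Tdp1-/- stably carrying human TDP1, 400 per well, compound exposure in the absence of CPT (DMSO vehicle).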
IL1B secr inh – qHTS for Inhibitors of Inflammasome Signaling: IL-1-beta AlphaLISA Primary Screen; THP-1 LPS/ATP IL-1B secretion, AlphaLISA, 16 h; hits give low values; activity change, % at 57.5 µM; 4.7% of 360,000 active; in the data active = activity change below about -50%; inconclusive = mostly about -30% to -49%
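Secreted IL-1B measured by AlphaLISA bead assay after 16 h compound exposure of THP-1 cells; compounds (final up to 57.5 uM) added 1 h before LPS (250 ng/mL) and ATP (1.25 mM) stimulation; lower signal means less secretion.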
Numbers without * were called inactive; i = inactive; ? = inconclusive; . = not tested or not shown; [ ] = dose if it differs, or a comment. The list is not random: actives were taken first. Their share in the collection is about 18%. Unless noted, calls follow the shape of the dose curve; as a rule, active = well fitted curve in the direction sought with a large enough effect; inconclusive = small, poorly fitted or top-dose-only effect, or another doubt; inactive = no such curve, though single readings can be large; an effect the other way counts as inactive or inconclusive. % is scaled to controls: 0 for no effect and ±100 for the full control effect.

SMILES | DT40 TDP1 CPT | Six1-Eya2 inh | TDP1 inh | CtBP-E1A blk | TDP1 cell noCPT | IL1B secr inh
Cc1ccccc1NC(=O)CNC(=O)N1CC(=O)Nc2ccccc21 | 3% | 5 | . | 4 | 5% | 20
CCn1c2ccccc2c2cc(CN3CCN(Cc4ccccc4Cl)CC3)ccc21 | ? | . | -1%[2.28 µM] | . | ? | .
O=C(CCC(=O)N1CCOc2ccccc21)N1CCN(c2ccccc2)CC1 | ? | -1 | . | 0 | ? | -5
COCCCNC(=O)Cc1c(C)c2c(cc(C)c3c(C(C)(C)C)coc32)oc1=O | 1.3µM* | 1 | . | 5 | 1.3µM* | -3
Cc1cc(C(=O)N2CCCC(N3CCN(c4cccc(C(F)(F)F)c4)CC3)C2)no1 (stereo not drawn) | ? | -6 | 4% | -5 | 16µM* | -8
COc1cccc(/C=N/NC(=O)c2cccc3ccccc23)c1 | ? | -6 | 3%[56.1 µM] | -21 | ? | 33
Cn1c(=O)c2c(-c3ccc(Cl)cc3)n(Cc3ccc(Cl)cc3)cc2n(C)c1=O | ? | . | 1% | . | ? | .
C/C(=N\Nc1nc(N2CCCCC2)nc(N2CCOCC2)n1)c1ccccc1O | ? | 10 | -1% | -12 | 21µM* | -86*
Cc1cnc(N2C(=O)c3ccc([N+](=O)[O-])cc3C2=O)s1 | 5% | 1 | 3% | 0 | -1% | ?
Fc1ccccc1COc1ccc(Br)cc1CNCc1cccnc1 | ? | 7 | 0% | 0 | ? | 5
COc1ccc(OC)c(S(=O)(=O)Nc2cc3c4c(c2)CC(=O)N4CCC3)c1 | ? | -6 | . | 2 | 15µM* | 43
OCC1(CCOc2ccccc2)CCN(Cc2ccc3cccc(F)c3n2)CC1 | -6% | -10 | 3% | -13 | ? | ?
O=C(NC1CCc2ccccc21)c1cc(COc2cncc(Cl)c2)on1 (stereo not drawn) | 9.2µM* | -5 | 4% | -11 | ? | -62*
Cc1ccc(C(=O)Nc2nc3ccccc3c(=O)s2)cc1 | 18µM* | 5 | 6% | 9 | 18µM* | -94*
CC(C)NC(=O)COC(=O)CNC(=O)c1cc(Cl)cc([N+](=O)[O-])c1 | -23% | 0 | 3% | 5 | 9% | 8
CCCCCn1cc2c(c1-c1ccc(Br)cc1)c(=O)n(C)c(=O)n2C | 18µM* | . | 9% | . | 21µM* | .
CCOc1ccccc1C(=O)NC(C(=O)NCc1ccccc1OC)C(C)C (stereo not drawn) | ? | -3 | 6% | . | 16µM* | 13
COc1ccccc1NS(=O)(=O)c1cccc(N=C2N=C(N)c3ccccc32)c1 | -23% | -13 | 5% | . | 23µM* | -66*
COC(=O)[C@]1(C)N[C@H](c2ccc(-c3ccc(F)cc3)cc2)[C@@H]2C(=O)N(C)C(=O)[C@@H]21 | ? | -2 | . | 0 | ? | -16
O=C(NC1CCN(c2ncccn2)CC1)c1cccc(F)c1 | -8% | -7 | . | . | -20% | -1
Cn1c(C=O)c(-c2ccc3c(c2)OCCO3)c2ccccc21 | ? | 52 | ? | 44 | 18µM* | -8
O=C(c1ccc2ccccc2c1)N1CCN(c2ccc(O)cc2)CC1 | ? | -14 | 2% | -16 | ? | 2
CCOC(=O)c1sc(SC)c(C(C)=O)c1C | -23% | 7 | -4% | 7 | -7% | -3
C[C@H](CO)N1C[C@H](C)[C@H](CN(C)S(=O)(=O)c2cccc(F)c2)Oc2cc(Br)ccc2S1(=O)=O | 26µM* | -5 | . | -3 | 21µM* | -16
Cc1ccc(-c2nnc(OCC3CCCO3)c3ccccc23)cc1 (stereo not drawn) | ? | 1 | 9% | 7 | 18µM* | -66*
SMILES | DT40 TDP1 CPT | Six1-Eya2 inh | TDP1 inh | CtBP-E1A blk | TDP1 cell noCPT | IL1B secr inh
CN(CC(=O)Nc1ccc(Cl)c(C(F)(F)F)c1)C(=O)c1cn2ccccc2n1 | 13µM* | -13 | . | -2 | 10µM* | -8
CCOc1ccc(C(CCc2ccccc2)NC(=O)c2ccccc2F)cc1OCC (stereo not drawn) | 35µM* | 0 | -1% | 5 | ? | -21
Cc1c(Br)cccc1NC(=O)C1(C)CCN1Cc1ccccc1OC(F)F (stereo not drawn) | 26µM* | 45 | . | 38 | ? | -2
CC(C)(C)OC(=O)n1cc(/C=N/NC(=O)c2ccco2)c2ccccc21 | -26% | -9 | 1% | -9 | -17% | -60*
OC(COCc1ccccc1)CN1CCCCC1 (stereo not drawn) | 11% | 2 | 1% | . | 8% | 14
COc1ccccc1NC(=O)c1c(Nc2ccccc2C)sc(C(=O)Nc2cccc(Cl)c2)c1N | 21µM* | -1 | 7% | -6 | ? | ?
CC1(C)CC(=O)C2=C(C1)c1c(ccc3ccccc13)NC2c1ccc(C(=O)O)cc1 (stereo not drawn) | 38% | 2 | . | 3 | 6% | 23
O=[N+]([O-])c1ccc(C=NN2CCOCC2)s1 | 21µM* | -28 | . | -3 | ? | 5
CCC(C)N(C(=O)CCC(=O)Nc1cc(C)on1)C(C(=O)NC(C)(C)C)c1ccccc1Cl (stereo not drawn) | -11% | -12 | 0% | 0 | ? | 22
CCc1cccc(C)c1NC(=S)N(CCN(C)C)C(C)c1ccco1 (stereo not drawn) | 18µM* | 1 | 0% | . | ? | -11
CCc1ccc(C2CC(c3ccccc3Cl)Nc3nc(N)nn32)cc1 (stereo not drawn) | -21% | -8 | 11% | -4 | ? | 10
N#CCCN1CCC(NC(=O)OCc2ccccc2)CCC1=O (stereo not drawn) | -1% | 0 | . | -10 | -2% | 40
CC(=O)c1cnn(-c2ccccc2)c1C | 8% | -3 | 2% | 0 | 6% | 11
COc1ccc(CN2CCC2(C)C(=O)NCc2ccc3c(c2)OCO3)c2ccccc12 (stereo not drawn) | 23µM* | -15 | . | -7 | ? | 12
COC(=O)N1C(=O)[C@](c2ccccc2)(C2CCCC2)N1C(=O)OC | ? | -1 | . | 0 | ? | -96*
